# About 15 (0.8%) of roughly 2,000 compounds showed an effect of 50% or more. This is one part of a sample in which strong results are shown more often than they occur.
# System: Balamuthia mandrillaris (ATCC PRA-291) trophozoites, axenic culture
# Assay: primary screen, percent inhibition; higher = more effect of the substance;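 further: 0% = vehicle wells and 100% = lysate wells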
# Settings: 20 µM
# Experimental: Screening of a clinically approved library of compounds, compiled by the Small Molecule Discovery Center (SMDC) at the UCSF, was completed at 20 µM in 0.2% DMSO. All 2,177 drugs in the library were stored as 10 mM stocks dissolved in 100% DMSO (Sigma-Aldrich) at −20°C. B. mandrillaris amoebae were resuspended in axenic medium and distributed into opaque 384-well plates (Corning) at a density of 3,000 amoebae per well using a BioMek NX liquid handler. Negative-control wells were treated with vehicle only (0.2% DMSO in axenic medium), and positive-control wells simulating total destruction of amoebae were seeded with amoeba lysate generated by 3 consecutive freeze-thaw cycles. Following 72 h of incubation, 30 µl of CellTiter Glo reagent (CTG; Promega) was added to each well. The luminescence was measured with a Promega GloMax-Multi+ plate reader at 2, 4, and 8 h after CTG addition. […] The B-score, representing a plate-based statistical approach for correcting row, column, and edge effects, was also calculated for each compound in the library (75).
row,SMILES,% Inhibition [%]
1,NC[C@H](O)c1ccc(O)c(O)c1 [130720-L3],14.8
2,NC(=O)C1(N2CCCCC2)CCN(CCCC(=O)c2ccc(F)cc2)CC1,18.8
3,CC(C)/N=C(N)/N=C(\N)Nc1ccc(Cl)cc1 [131550-L3],10.7
4,CC(CC(C(N)=O)(c1ccccc1)c1ccccc1)N(C)C (centres unmarked),14.2
5,NCCCC(N)C(=O)O (stereo not drawn) [131504-L4],14.1
6,O=c1[nH]c(=O)n([C@H]2C[C@H](O)[C@@H](CO)O2)cc1F,4.91
7,CCOC(=O)c1ncn2c1CN(C)C(=O)c1cc(F)ccc1-2,7.85
8,CCCCN(CCCC)CC(O)c1cc(Cl)cc2c1-c1ccc(Cl)cc1/C2=C/c1ccc(Cl)cc1 (centres unmarked),5.93
9,COc1cc(N)c(Cl)cc1C(=O)N[C@@H]1CCN(CCCOc2ccc(F)cc2)C[C@@H]1OC,1.93
10,CC(C)OC(=O)CCC/C=C\C[C@@H]1[C@@H](CC[C@@H](O)CCc2ccccc2)[C@H](O)C[C@@H]1O,12.8
11,C=Cc1c(C)c2[n]3c1C=C1C(C)=C(CC)C4=[N+]1[Cu]31[n]3c(c(C)c(C(=O)O)c3=C(CC(=O)O)C3=[N+]1C(=C2)C(C)C3CCC(=O)O)=C4 (centres unmarked),-2.1
12,CCC(=O)OCC(=O)[C@@]1(OC(=O)CC)[C@H](C)CC2C3C([C@@H](O)C[C@@]21C)[C@@]1(C)C=CC(=O)C=C1C[C@H]3Cl (some centres unmarked),13.3
13,S=P(N1CC1)(N1CC1)N1CC1,27.8
14,O=C(O)CCCO,19
15,CC[C@@H](C(=O)[C@@H](C)[C@@H](O)[C@H](C)[C@@H]1O[C@@H]([C@@H](CC)C(=O)O)CC[C@@H]1C)[C@H]1OC2(C=C[C@@H](O)[C@]3(CC[C@@](C)([C@H]4CC[C@](O)(CC)[C@H](C)O4)O3)O2)[C@H](C)C[C@@H]1C (some centres unmarked),19.1
16,C[C@]12C=CC(=O)C=C1CCC1C2[C@@H](O)C[C@@]2(C)C1CC[C@]2(O)C(=O)COP(=O)(O)O (some centres unmarked),5.73
17,Nc1c2c(nc3ccccc13)CCCC2,30.5
18,CC(C)(C)NC[C@H](O)COc1nsnc1N1CCOCC1,-3.01
19,CO[C@@H]1[C@@H](OC(N)=O)[C@@H](O)[C@H](Oc2ccc3c(O)c(NC(=O)c4ccc(O)c(CC=C(C)C)c4)c(=O)oc3c2C)OC1(C)C,9.7
20,CC(C)/N=C(N)/N=C(\N)Nc1ccc(Cl)cc1 [131550-L2],9.42
21,CC(=O)OCC(=O)[C@@]1(O)CCC2C3CCC4=CC(=O)CC[C@]4(C)C3[C@@H](O)C[C@@]21C (some centres unmarked),33.3
22,Cc1c(C(N)=O)cc([N+](=O)[O-])cc1[N+](=O)[O-],20.6
23,CCN(CC)C(C)CN1c2ccccc2Sc2ccccc21 (centres unmarked),8.27
24,COc1cc(N)c(Cl)cc1C(=O)N[C@H]1CCN(CCCOc2ccc(F)cc2)C[C@H]1OC,9.62
25,COc1ccccc1N1CCN(CCCNc2cc(=O)n(C)c(=O)n2C)CC1,37.2
26,C[C@]12CCC3c4ccc(O)cc4CCC3C1CCC2=O (some centres unmarked),-7.91

row,SMILES,% Inhibition [%]
1,Cc1cc(N)c2ccccc2[n+]1CCCCCCCCCC[n+]1c(C)cc(N)c2ccccc21,69
2,CCN(CC)C(=O)C1(c2ccccc2)CC1CN (centres unmarked),21.4
3,CCC(=O)NCC[C@@H]1CCc2ccc3c(c21)CCO3,16.9
4,Cc1c(NC(=O)c2cccnc2)c(=O)n(-c2ccccc2)n1C,70.2
5,C/C(=C\C(=O)OCCCCCCCCC(=O)O)C[C@@H]1OC[C@H](C[C@@H]2O[C@H]2[C@@H](C)[C@H](C)O)[C@@H](O)[C@H]1O,26.3
6,NC(=O)[C@@H]1CCCN1C(=O)[C@H](Cc1cnc[nH]1)NC(=O)[C@@H]1CCC(=O)N1,9.33
7,CC[C@@H](C(N)=O)N1CCCC1=O,13.9
8,CO/N=C(/C(=O)NC1C(=O)N2C(C(=O)O)=C(COC(N)=O)CSC12)c1ccco1 (centres unmarked),41.1
9,CC1=C(CC(=O)O)c2cc(F)ccc2/C1=C\c1ccc(S(C)(=O)=O)cc1,12.2
10,COc1ccc2[nH]c(S(=O)Cc3ncc(C)c(OC)c3C)nc2c1 (centres unmarked) [255785-L6],24.6
11,O=C(O)c1cccnc1Nc1cccc(C(F)(F)F)c1,25.3
12,COc1ccc(CC2c3cc(OC)c(OC)cc3CC[N+]2(C)CCC(=O)OCCCCCOC(=O)CC[N+]2(C)CCc3cc(OC)c(OC)cc3C2Cc2ccc(OC)c(OC)c2)cc1OC (stereo not drawn) [756849-L2],13.9
13,Nc1ccc(S(=O)(=O)O)cc1,31.3
14,C[N+](C)(C)CCCCCCCCCC[N+](C)(C)C,25.7
15,CCCCC(F)(F)[C@@]1(O)CC[C@H]2[C@@H](CC(=O)[C@@H]2CCCCCCC(=O)O)O1,20.6
16,Cn1c(=O)c2nc[nH]c2n(C)c1=O [88704-L9],8.85
17,CO[C@H]1/C=C/O[C@@]2(C)Oc3c(C)c(O)c4c(O)c(c(/C=N\N5CCN(C)CC5)c(O)c4c3C2=O)NC(=O)/C(C)=C\C=C\C(C)[C@H](O)[C@@H](C)[C@@H](O)[C@@H](C)[C@@H](OC(C)=O)[C@@H]1C (some centres unmarked),30.6
18,O=C(NCCCN1CCOCC1)c1ccc(Cl)cc1,17.5
19,COc1cc2ncnc(Nc3ccc(F)c(Cl)c3)c2cc1OCCCN1CCOCC1 [756745-L3],-9.92
20,CCC1(CC)C(=O)C=CNC1=O,27.7
21,CCN(C)C(=O)Oc1cccc([C@H](C)N(C)C)c1 [756883-L2],25.9
22,C[C@@H]1O[C@@H](O[C@H]2C[C@@H](O)[C@]3(CO)[C@H]4[C@H](O)C[C@]5(C)[C@@H](C6=CC(=O)OC6)CC[C@]5(O)[C@@H]4CC[C@]3(O)C2)[C@H](O)[C@H](O)[C@H]1O,10.8
23,CCCCC1=NC2(CCCC2)C(=O)N1Cc1ccc(-c2ccccc2-c2nn[nH]n2)cc1,14.7
24,NC(=O)N1c2ccccc2C=Cc2ccccc21,6.46
25,CC[C@H]1OC(=O)[C@H](C)[C@@H](O[C@H]2C[C@@](C)(OC)[C@@H](O)[C@H](C)O2)[C@H](C)[C@@H](O[C@@H]2O[C@H](C)C[C@H](N(C)C)[C@H]2O)[C@](C)(O)C[C@@H](C)CN(C)[C@H](C)[C@@H](O)[C@]1(C)O,23.9
26,C#C[C@]1(OC(C)=O)CCC2C3CCC4=C/C(=N/O)CCC4C3CC[C@@]21CC (some centres unmarked),19.6

row,SMILES,% Inhibition [%]
1,O=C(O)[C@H](CC(=O)N1C[C@H]2CCCC[C@H]2C1)Cc1ccccc1,22.1
2,Cc1cc(-c2ccc(/N=N/c3ccc4c(S(=O)(=O)O)cc(S(=O)(=O)O)c(N)c4c3O)c(C)c2)ccc1/N=N/c1ccc2c(S(=O)(=O)O)cc(S(=O)(=O)O)c(N)c2c1O,73.9
3,Cc1cccc(C)c1NC(=O)C1CCCCN1C (centres unmarked),13.3
4,CNC1(c2ccccc2Cl)CCCCC1=O (centres unmarked),1.15
5,C=CCNc1nc(NCC=C)nc(N2CCN(C(c3ccc(F)cc3)c3ccc(F)cc3)CC2)n1,13.4
6,N=C(N)NCC1COC2(CCCCC2)O1 (centres unmarked),21.2
7,CC(C)c1nc(N(C)S(C)(=O)=O)nc(-c2ccc(F)cc2)c1/C=C/[C@@H](O)C[C@@H](O)CC(=O)O,35.4
8,C=CC[C@]1(O)CC[C@H]2[C@@H]3CCC4=CCCC[C@@H]4[C@H]3CC[C@@]21C,5.59
9,Cc1ccccc1C(OCCN(C)C)c1ccccc1 (centres unmarked),-5.39
10,CCCc1nc(C(C)(C)O)c(C(=O)O)n1Cc1ccc(-c2ccccc2-c2nn[nH]n2)cc1,21.5
11,CN(C)CCC=C1c2ccccc2C=Cc2ccccc21,23.3
12,Cc1cnc(C(=O)O)c[n+]1[O-],0.14
13,CO[C@H]1O[C@@H]2O[C@@]3(C)CC[C@H]4[C@H](C)CC[C@@H]([C@H]1C)[C@@]24OO3,48.7
14,COc1cc2nc(N(C)CCCNC(=O)C3CCCO3)nc(N)c2cc1OC (centres unmarked),24.3
15,C[N+](C)(C)CCOC(N)=O,-7.4
16,O=C(Nc1cccc2c(=O)cc(-c3nn[nH]n3)oc12)c1ccc(OCCCCc2ccccc2)cc1,-2.25
17,OC(CNCC(O)C1CCc2cc(F)ccc2O1)C1CCc2cc(F)ccc2O1 (centres unmarked),6.6
18,O=C1NCCN1CCN1CCC(c2cn(-c3ccc(F)cc3)c3ccc(Cl)cc23)CC1,23.8
19,Cc1oncc1C(=O)Nc1ccc(C(F)(F)F)cc1,15
20,C[C@]12CCC3c4ccc(O)cc4CCC3C1C[C@@H](O)[C@@H]2O (some centres unmarked),-15
21,CC[C@H](NC(C)C)[C@H](O)c1ccc(O)c2nc(O)ccc12,6.56
22,CCCCCCOC(=O)/N=C(\N)c1ccc(NCc2nc3cc(C(=O)N(CCC(=O)OCC)c4ccccn4)ccc3n2C)cc1 [756753-L2],20.4
23,COC(=O)C1[C@H]2C[C@H]3c4[nH]c5ccccc5c4CCN3C[C@@H]2CC[C@@H]1O (some centres unmarked),22.5
24,CO/N=C(\C(=O)N[C@@H]1C(=O)N2C(C(=O)O)=C(COC(N)=O)CS[C@H]12)c1ccco1,11.5
25,CO[C@@H]1[C@@H](O[C@@H]2O[C@H](C)[C@@H](O[C@H]3C[C@@](C)(O)[C@H](O)[C@H](C)O3)[C@H](N(C)C)[C@H]2O)[C@@H](CC=O)C[C@@H](C)[C@@H](O[C@H]2CC[C@H](N(C)C)[C@@H](C)O2)/C=C/C=C/C[C@H](C)OC(=O)C[C@H]1O,4.48

# Source: PMC6212833
